About 79,000 compounds went through this panel and 15% of them were active in at least one assay; those are over-represented in the sample as a whole. Unmarked numbers belong to inactive results. Activity calls are given as the source filed them. Cut-off read from the data, not from the text of the source: active = growth inhibition above about 70%; inactive = the rest.

Experiment [1] is described as follows: NCI Yeast Anticancer Drug Screen. Data for the rad50 strain (AID 155).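 Note: 0% = growth of vehicle-only cultures of the same strain.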 As to conditions: S. cerevisiae rad50 strain growth inhibition, hits give high values. In short, it runs like this: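 Yeast carrying a defined DNA repair defect were exposed to test compounds, and growth was compared with vehicle-treated controls to give percent inhibition.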
Experiment [2] in a line: NCI Yeast Anticancer Drug Screen. Data for the mec2-1 strain (AID 157). Particulars: S. cerevisiae mec2-1 strain, hits give high values. In short, it runs like this:
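Using mec2-1 yeast: add compound, measure growth, express inhibition versus vehicle-treated cultures.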

A short description of experiment [3]: NCI Yeast Anticancer Drug Screen. Data for the sgs1 mgt1 strain (AID 161).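 Note: 0% = growth of cultures given vehicle only.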 As to conditions: S. cerevisiae sgs1 mgt1 strain, hits give high values. In short, it runs like this: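 This yeast growth screen uses a strain with defined DNA-repair lesions; compound-treated growth is compared with vehicle-treated growth.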
Experiment [4] is described as follows: NCI Yeast Anticancer Drug Screen. Data for the cln2 rad14 strain (AID 165).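 Note: 0% = growth equal to vehicle treated cultures.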 Particulars: S. cerevisiae cln2 rad14 strain, hits give high values. The method in brief:
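Yeast strain cln2 rad14, bearing defects in cell cycle control and DNA repair, serves as the test system; values reflect growth inhibition compared with vehicle.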

Experiment [5] in a line: NCI Yeast Anticancer Drug Screen. Data for the bub3 strain (AID 167). Particulars: S. cerevisiae bub3 mutant strain, hits give high values. In short, it runs like this:
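Compounds were applied to a genetically altered yeast strain carrying a cell-cycle control defect. Growth inhibition was scored against vehicle-treated controls.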

Experiment [6] in a line: NCI Yeast Anticancer Drug Screen. Data for the mlh1 rad18 strain (AID 175). Particulars: S. cerevisiae mlh1 rad18 strain growth inhibition, hits give high values. The method in brief:
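Steps: expose repair-defective yeast to compound; measure growth; express inhibition against vehicle-treated controls.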

Where [7] appears, read: at 5.0 µM (retest, dose inferred, filed as 0.5).
[8] abbreviates: at 50.0 µM (retest, dose inferred, filed as 5.0).

For `Cn1c(=O)c2c(nc(OCC(C)(C)C)n2C)n(C)c1=O`, the growth inhibition in experiment [1] (setting [7]) is 4%; in experiment [1] (setting [8]) it was 2%; in experiment [1] (at 50.0 µM) it was -5.2%; in experiment [2] (setting [7]), 0%; in experiment [2] (setting [8]) it was 5%; in experiment [2] (at 50.0 µM), 10.9%. Also, the growth inhibition in experiment [3] (setting [7]) is 3%; in experiment [3] (setting [8]), -1%; in experiment [3] (at 50.0 µM), 26.1%; in experiment [4] (setting [7]), 9%; in experiment [4] (setting [8]), 8%; in experiment [4] (at 50.0 µM), 8.75%. Moreover, the growth inhibition was 0% in experiment [5] (setting [7]); 3% in experiment [5] (setting [8]); 16.9% in experiment [5] (at 50.0 µM); -13% in experiment [6] (setting [7]); 3% in experiment [6] (setting [8]); 23.8% in experiment [6] (at 50.0 µM).

Take `O=c1cc(N=Nc2ccc(Cl)c(Cl)c2)[nH]c(=O)[nH]1`: the growth inhibition was 37% in experiment [1] (setting [7]); 95% (active) in experiment [1] (setting [8]); 85.8% (active) in experiment [1] (at 50.0 µM); 25% in experiment [2] (setting [7]); 97% (active) in experiment [2] (setting [8]); 86.6% (active) in experiment [2] (at 50.0 µM). Moreover, the growth inhibition in experiment [3] (setting [7]) was 54%; in experiment [3] (setting [8]), 97% (active); in experiment [3] (at 50.0 µM), 88.7% (active); in experiment [4] (setting [7]) it was 32%; in experiment [4] (setting [8]), 97% (active); in experiment [4] (at 50.0 µM), 89.5% (active). In addition, the growth inhibition was 73% (active) in experiment [5] (setting [7]); 97% (active) in experiment [5] (setting [8]); 86.8% (active) in experiment [5] (at 50.0 µM); 41% in experiment [6] (setting [7]); 96% (active) in experiment [6] (setting [8]); 82% (active) in experiment [6] (at 50.0 µM).

In the case of `CN(C)c1ccc(C2CC(C)(N3CCCC3)Oc3cc4c(cc32)OCO4)cc1` (stereo unspecified), the growth inhibition was 23% in experiment [1] (setting [7]); 42% in experiment [1] (setting [8]); 17.1% in experiment [1] (at 50.0 µM); 2% in experiment [2] (setting [7]); 24% in experiment [2] (setting [8]); 5% in experiment [2] (at 50.0 µM). For the same molecule, the growth inhibition in experiment [3] (setting [7]) was -10%; in experiment [3] (setting [8]), 43%; in experiment [3] (at 50.0 µM), 13.3%; in experiment [4] (setting [7]), 9%; in experiment [4] (setting [8]), 50%; in experiment [4] (at 50.0 µM), 23.9%. In addition, the growth inhibition in experiment [5] (setting [7]) was 11%; in experiment [5] (setting [8]), 84% (active); in experiment [5] (at 50.0 µM) it was 26.9%; in experiment [6] (setting [7]), 12%; in experiment [6] (setting [8]), 32%; in experiment [6] (at 50.0 µM) it was 33.5%.

As to `OCCN=C1c2ccccc2C2C(c3ccccc31)C1c3ccccc3C(=NCCO)c3ccccc3C21` (stereo unspecified), the growth inhibition was -9% in experiment [1] (setting [7]); 13% in experiment [1] (setting [8]); 46.8% in experiment [1] (at 50.0 µM); -4% in experiment [2] (setting [7]); -8% in experiment [2] (setting [8]); 29.8% in experiment [2] (at 50.0 µM). Moreover, the growth inhibition is 6% in experiment [3] (setting [7]); 6% in experiment [3] (setting [8]); 37.4% in experiment [3] (at 50.0 µM); 4% in experiment [4] (setting [7]); 18% in experiment [4] (setting [8]); 31.1% in experiment [4] (at 50.0 µM). Moreover, the growth inhibition in experiment [5] (setting [7]) is -6%; in experiment [5] (setting [8]) it was 6%; in experiment [5] (at 50.0 µM) it was 40.5%; in experiment [6] (setting [7]) it was 3%; in experiment [6] (setting [8]), 47%; in experiment [6] (at 50.0 µM) it was 82% (active).

Take `C[n+]1c(-c2ccc(/C=N/Nc3ccnc(N/N=C/c4ccc(-c5cn6ccccc6[n+]5C)cc4)n3)cc2)cn2ccccc21`: the growth inhibition is 99% (active) in experiment [1] (setting [7]); 99% (active) in experiment [1] (setting [8]); 99.3% (active) in experiment [1] (at 50.0 µM); 100% (active) in experiment [2] (setting [7]); 99% (active) in experiment [2] (setting [8]); 99.5% (active) in experiment [2] (at 50.0 µM). Also, the growth inhibition was 99% (active) in experiment [3] (setting [7]); 99% (active) in experiment [3] (setting [8]); 99.2% (active) in experiment [3] (at 50.0 µM); 98% (active) in experiment [4] (setting [7]); 99% (active) in experiment [4] (setting [8]); 99.3% (active) in experiment [4] (at 50.0 µM). Moreover, the growth inhibition is 99% (active) in experiment [5] (setting [7]); 99% (active) in experiment [5] (setting [8]); 99.4% (active) in experiment [5] (at 50.0 µM); 99% (active) in experiment [6] (setting [7]); 99% (active) in experiment [6] (setting [8]); 99.2% (active) in experiment [6] (at 50.0 µM).

Turning to `CC(c1ccccc1)c1cc(C(C)(C)C)ccc1O` (stereo unspecified), the growth inhibition is -4% in experiment [1] (setting [7]); 99% (active) in experiment [1] (setting [8]); 99.6% (active) in experiment [1] (at 50.0 µM); -25% in experiment [2] (setting [7]); 100% (active) in experiment [2] (setting [8]); 99.8% (active) in experiment [2] (at 50.0 µM). Moreover, the growth inhibition in experiment [3] (setting [7]) was -2%; in experiment [3] (setting [8]), 71% (active); in experiment [3] (at 50.0 µM), 99.7% (active); in experiment [4] (setting [7]), -12%; in experiment [4] (setting [8]), 100% (active); in experiment [4] (at 50.0 µM), 99.3% (active). Besides, the growth inhibition was -8% in experiment [5] (setting [7]); 99% (active) in experiment [5] (setting [8]); 99.4% (active) in experiment [5] (at 50.0 µM); -19% in experiment [6] (setting [7]); 99% (active) in experiment [6] (setting [8]); 99.3% (active) in experiment [6] (at 50.0 µM).

In the case of `Cc1ccc(NC(=S)SCc2ccc(Cl)cc2)cc1Cl`, the growth inhibition was 33% in experiment [1] (setting [7]); 97% (active) in experiment [1] (setting [8]); 90.5% (active) in experiment [1] (at 50.0 µM); 19% in experiment [2] (setting [7]); 98% (active) in experiment [2] (setting [8]); 92.3% (active) in experiment [2] (at 50.0 µM). The growth inhibition in experiment [3] (setting [7]) was 44%; in experiment [3] (setting [8]), 99% (active); in experiment [3] (at 50.0 µM) it was 92.2% (active); in experiment [4] (setting [7]), 40%; in experiment [4] (setting [8]) it was 98% (active); in experiment [4] (at 50.0 µM), 89.8% (active). Besides, the growth inhibition in experiment [5] (setting [7]) is 55%; in experiment [5] (setting [8]), 99% (active); in experiment [5] (at 50.0 µM), 91.9% (active); in experiment [6] (setting [7]), 23%; in experiment [6] (setting [8]), 97% (active); in experiment [6] (at 50.0 µM) it was 91% (active).

The values are drawn from PubChem BioAssay (NCI).
